This is an account of results in PubChem BioAssay AID1490 (National Center for Advancing Translational Sciences (NCATS), 2009).

Values joined by “and” are separate entries in the source; they are usually repeats but may differ in a detail not shown here. Identical values can stand only once. In all, about 310,000 compounds went through this assay and about 11,000 (3.5%) were called active. Another 4% or so got no clear call; they are omitted. The call rests on the fitted dose curve; in most records, active means well fitted inhibition curve with a large enough effect; inconclusive means small, poorly fitted or top-dose-only effect, or another doubt; inactive means no such curve, though single readings can be large or run the other way. This excerpt belongs to a sample that is enriched for actives.
Potency means the concentration at half of the fitted maximal effect.

For the assay, the target named is 4'-phosphopantetheinyl transferase ffp (Bacillus subtilis) (UniProt Q9F4F7). Kind of assay: qHTS Assay for Inhibitors of Bacillus subtilis Sfp phosphopantetheinyl transferase (PPTase).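 Further: the enzyme is Sfp with the accession as filed and its product quenches rhodamine fluorescence.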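 On largest response in the series, negative = inhibition: 0% = enzyme reaction without inhibitor and -100% = no enzyme wells.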 The settings on record: Biochemical Sfp PPTase activity. Summed up:
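After 15 min at room temperature with compound, 15 nM Sfp received 5 uM rhodamine-CoA plus 12.5 uM BHQ-2-ybbR (50 mM Hepes pH 7.6, 10 mM MgCl2). Rate came from the fluorescence difference over 30 min, ex 525/em 598 nm.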
Turning to `O=C(c1cccnc1)N(c1cc2sc(=O)oc2c2ccccc12)S(=O)(=O)c1ccccc1`, the Potency is 3.98 µM (active).

Turning to `CC(C)N1CCc2c(sc(NC(=O)Cc3ccccc3)c2C#N)C1`, the largest response in the series, negative = inhibition was 11.3% (inactive).

For `COc1ccc(OC)c(NC(=O)c2ccc3c(c2)CCN3S(C)(=O)=O)c1`, the largest response in the series, negative = inhibition is 9.13% (inactive).

Consider `O=C(N/N=C/c1ccccn1)c1cccc(NC(=O)c2ccc(Cl)cc2)c1`, for which the largest response in the series, negative = inhibition is 10.1% (inactive).

Consider `CC(C)(C)OC(=O)CNC(=O)c1[nH]cnc1C(=O)N[C@@H](Cc1ccccc1)C(=O)OCc1ccccc1`, for which the largest response in the series, negative = inhibition was 19.7% (inactive).

Regarding `O=C(NCCCN1CCOCC1)c1cc2c(s1)CCC2`, the largest response in the series, negative = inhibition is 23.9% (inactive).

Consider `NC(=O)c1c(NC(=O)CSc2nnc(-c3ccco3)n2N)sc2c1CCCC2`, for which the Potency is 5.62 µM (active).

In the case of `O=C(Cc1ccc(Cl)cc1)NC1CCS(=O)(=O)C1` (stereo not drawn), the largest response in the series, negative = inhibition is 11.6% (inactive).

With `COc1ccc(NS(=O)(=O)c2ccc(NC(=S)NC(=O)CC(C)C)cc2)cc1`, the largest response in the series, negative = inhibition was 3.37% (inactive).

As to `CCn1c(CNc2ccc(OC)cc2)nnc1SCC(=O)c1ccc(OC)cc1`, the Potency was 28.2 µM (active).

`CCOC(=O)N1CCN(S(=O)(=O)c2ccc(Br)cc2)CC1`: the largest response in the series, negative = inhibition was 12.6% (inactive).

Consider `C=CCn1c(CCc2ccc(OC(C)C)cc2)n[nH]c1=S`, for which the largest response in the series, negative = inhibition is 14.2% (inactive).

Regarding `COc1ccc(-c2nc3ccccc3c(=O)n2CCc2ccc(O)cc2)cc1`, the largest response in the series, negative = inhibition is -0.523% (inactive).

Turning to `Cc1cc(C)c(S(=O)(=O)N(C)CC(=O)NCC2CCCO2)c(C)c1` (stereo not drawn), the largest response in the series, negative = inhibition is 16.6% (inactive).

For the compound `Cn1c(SCC(=O)N2CCCC2)nnc1-c1cccs1`, the largest response in the series, negative = inhibition was 5.11% (inactive).

In the case of `CC(C)[C@H](NC(=O)N1CCn2c1nc1ccccc12)C(=O)NCCc1ccccc1`, the largest response in the series, negative = inhibition was 3.48% (inactive).

On to `O=c1[nH]c(-c2cccs2)nc2ccccc12`, for which the largest response in the series, negative = inhibition is -0.0388% (inactive).

For `CN(Cc1ccccc1)Cc1ccccc1F`, the Potency is 50.1 µM (active).

As for `Cc1ccc(NS(=O)(=O)c2ccc3c(c2)NC(=O)CO3)cc1`, the largest response in the series, negative = inhibition is 7.8% (inactive).

`CCOc1ccccc1NC(=O)Cc1cccs1`: the largest response in the series, negative = inhibition is 13.9% (inactive).

Regarding `O=C(Nc1ccc2nccnc2c1)c1ccco1`, the largest response in the series, negative = inhibition is 15.4% (inactive).

For the compound `COc1ccccc1C(=O)NN1C(=O)C2C3C=CC(O3)C2C1=O` (stereo not drawn), the Potency was 56.2 µM (active).

Turning to `N#CC1=C(N)Oc2n[nH]c(CSc3ccccc3)c2C12C(=O)Nc1ccccc12` (stereo not drawn), the largest response in the series, negative = inhibition was 17.6% (inactive).

In the case of `CCc1nn(CCCC(=O)Nc2ccc(C)c(C)c2)c(=O)c2cc3occc3n12`, the largest response in the series, negative = inhibition is 5.57% (inactive).

As to `COc1ccccc1N1CCN(/N=C\C(Br)=C\c2ccccc2)CC1`, the Potency is 31.6 µM (active).

Turning to `CCOC(=O)c1c(NC(=S)NC(=O)c2ccco2)sc2c1CCCC2`, the largest response in the series, negative = inhibition was -0.0002% (inactive).

Turning to `C[C@H](NC(=O)c1nc[nH]c1C(=O)NCC(=O)OC(C)(C)C)c1ccccc1`, the largest response in the series, negative = inhibition was 10.2% (inactive).

As for `Cc1nc2ccc(S(=O)(=O)N(C)CC(=O)NC(C)c3ccccc3)cc2s1` (stereo not drawn), the largest response in the series, negative = inhibition is 10.4% (inactive).

Turning to `Cc1ccc(N/C=C/C(=O)c2ccccc2)cc1C`, the largest response in the series, negative = inhibition is -6.7% (inactive).

Turning to `COc1ccc(N2CCN(C(=O)c3cn(C)c4ccc(S(=O)(=O)N5CCOCC5)cc4c3=O)CC2)cc1`, the largest response in the series, negative = inhibition is 1.25% (inactive).

As for `CC1CC(C)CN(C(=O)C2CC(=O)N(c3ccc(F)cc3)C2)C1` (stereo not drawn), the largest response in the series, negative = inhibition is 0.935% (inactive).

In the case of `O=C(Nc1cccc([N+](=O)[O-])c1)Nn1cnnc1`, the largest response in the series, negative = inhibition is 16.6% (inactive).

On to `Fc1ccccc1Cn1cnc(NC(=S)NCCc2ccccc2)n1`, for which the largest response in the series, negative = inhibition was -24.4% (inactive).

Take `O=C(CSc1nnc(-c2cccs2)n1Cc1ccco1)c1ccc2c(c1)OCO2`: the Potency was 56.2 µM (active).

Take `CCc1ccccc1N(CC(=O)NCC1CCCO1)C(=O)CCC(=O)Nc1nccs1` (stereo not drawn): the largest response in the series, negative = inhibition is 11.3% (inactive).

For the compound `O=C(/C=C/c1ccc2c(c1)OCCO2)c1ccc(O)cc1`, the largest response in the series, negative = inhibition is -4.02% (inactive).

Take `C=C1CCN(C(CC(C)C)C(=O)NCc2cc(OC)c(OC)c(OC)c2)S(=O)(=O)c2ccccc21` (stereo not drawn): the largest response in the series, negative = inhibition is -15.6% (inactive).

For `FC(F)(F)Oc1ccc(NC(=S)NCc2ccccc2)cc1`, the largest response in the series, negative = inhibition was 7.74% (inactive).

On to `Cc1cc([N+](=O)[O-])c(N2CCC[C@@H]2C(=O)O)c([N+](=O)[O-])c1`, for which the largest response in the series, negative = inhibition was 0.854% (inactive).

As to `COc1cc(OC)c2c(C)cc(=O)oc2c1C(CCN1CCCCC1)c1ccc(N(C)C)cc1` (stereo not drawn), the largest response in the series, negative = inhibition is -9.21% (inactive).

Regarding `O=C(Nc1ccccc1N1CCOCC1)c1ccc(OCc2cscn2)cc1`, the largest response in the series, negative = inhibition was -1.59% (inactive).

As to `O=C1/C(=C/c2ccc3c(c2)OCO3)Oc2cc(OCC(=O)N3CC(O)C[C@H]3C(=O)O)ccc21` (stereo partly drawn), the largest response in the series, negative = inhibition was 2.62% (inactive).

`Cc1ccccc1CN1C[C@@H]2C[C@@H](c3ccc4nsnc4c3)N3CCC[C@@]23C1=O`: the largest response in the series, negative = inhibition was 7.31% (inactive).

As for `COc1ccc(C2/C(=C(/O)c3ccccc3)C(=O)C(=O)N2c2ncccn2)cc1OC` (stereo not drawn), the largest response in the series, negative = inhibition was -2.32% (inactive).

On to `Cn1cc(-c2nc3cnc(N4CCNCC4)nc3n(CCc3ccccc3)c2=O)c2ccccc21`, for which the Potency is 39.8 µM (active).

In the case of `CN(c1ccccc1)c1ccc(/C=c2\s/c(=C(/C#N)C(=O)C(C)(C)C)n(Cc3ccco3)c2=O)cc1`, the largest response in the series, negative = inhibition was -21.7% (inactive).

`Cn1c(SCC(=O)c2cccs2)nnc1-c1ccco1`: the Potency was 22.4 µM (active).

Turning to `CCn1c(SCC(=O)Nc2cc(C)c(Cl)cc2OC)nnc1-c1ccco1`, the largest response in the series, negative = inhibition was 2.43% (inactive).

For the compound `COc1ccc(NC(=O)c2ccco2)cc1NC(=O)c1ccc(C#N)cc1F`, the largest response in the series, negative = inhibition was 6.39% (inactive).

Take `O=C(Nc1cn(-c2ccccc2)nc1-c1ccccc1)c1ccccc1`: the largest response in the series, negative = inhibition is -4.06% (inactive).

As to `N#Cc1ccccc1NC(=O)c1ccc2c(c1)OCO2`, the largest response in the series, negative = inhibition is 20.2% (inactive).

In the case of `C=CCOC(=O)NC(c1ccc(F)c(F)c1)C(C(=O)COC)C(=O)OC` (stereo not drawn), the largest response in the series, negative = inhibition is -7.09% (inactive) and 12.8% (inactive).

Consider `COC(=O)CC1=NN(c2nc(C)cc(C)n2)C(=O)C1`, for which the Potency was 50.1 µM (active).

In the case of `COC(=O)C1=C(C)NC(=O)NC1/C=C/c1ccccc1` (stereo not drawn), the largest response in the series, negative = inhibition was 6.06% (inactive).

For the compound `Cc1ccc(CNC(=O)[C@@H](NC(=O)Cc2ccccc2)C(C)C)cc1`, the largest response in the series, negative = inhibition was 19.7% (inactive).

As to `CCOC(=O)c1ccccc1CN1C(=O)c2ccccc2S1(=O)=O`, the largest response in the series, negative = inhibition is -2.27% (inactive).

As to `O=C(c1cccnc1)N1CCN(S(=O)(=O)c2cccs2)CC1`, the largest response in the series, negative = inhibition was 2.77% (inactive).

For `CC(C)C(=O)NCC(c1cccs1)S(=O)(=O)c1ccc(F)cc1` (stereo not drawn), the largest response in the series, negative = inhibition is 0.881% (inactive).
